Hits are enriched below; roughly 4.3% of the tested compounds scored in any of these assays.
HGIII-sPLA2 inh = Blocks human group III sPLA2 activity; inhibition, % at 12.2 µM; 0.56% of 370,000 active; QFRET BODIPY PC-A2 liposome hydrolysis, fluorescence; AID 743126; Q9NZ20;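 active = inhibition above mean plus 3 SD of compounds lying within the high and low control bounds, cut at about 19% in these data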
ADAM10 inh = inhibitors of human ADAM10 | 0.62% of 370,000 active | AID 720582 | recombinant ADAM10, EDANS/DABCYL FRET peptide cleavage, 3 h | inhibition, % at 7 µM;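 active = inhibition above a per-campaign cutoff equal to the mean of compounds falling between control-based bounds plus 3 SD, cut at about 20% in these data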
ADAM17 inh = inhibits human ADAM17. 0.83% of 370,000 active. inhibition, % at 6.95 µM. P78536. AID 720648. recombinant ADAM17, EDANS/DABCYL FRET peptide cleavage;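 active = inhibition above the mean of compounds lying between control limits plus 3 SD, set per campaign, cut at about 8.5% in these data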
GRIN3A LBD mod = modulates the human NR3A ligand-binding domain | NR3A LBD differential scanning fluorimetry, Tm shift; 0% = protein alone, 100% = glycine-bound protein | Tm shift relative to glycine control, % at 25 µM | 2.5% of 340,000 active | AID 1259313;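 active = melting temperature shift of at least 10% of the positive control shift, at one fixed dose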
FAS TE block = inhibitors of human fatty acid synthase thioesterase domain; P49327; recombinant FAS-TE, OMFH fluorogenic substrate, fluorescence endpoint; inhibition, % at 15 µM; 0.67% of 360,000 active;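 active = compounds whose normalised, plate-corrected inhibition of enzyme fluorescence in the single-dose primary screen is 50% or more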
Target sequence (P49327 whole entry, looked up, the tested form may be a part): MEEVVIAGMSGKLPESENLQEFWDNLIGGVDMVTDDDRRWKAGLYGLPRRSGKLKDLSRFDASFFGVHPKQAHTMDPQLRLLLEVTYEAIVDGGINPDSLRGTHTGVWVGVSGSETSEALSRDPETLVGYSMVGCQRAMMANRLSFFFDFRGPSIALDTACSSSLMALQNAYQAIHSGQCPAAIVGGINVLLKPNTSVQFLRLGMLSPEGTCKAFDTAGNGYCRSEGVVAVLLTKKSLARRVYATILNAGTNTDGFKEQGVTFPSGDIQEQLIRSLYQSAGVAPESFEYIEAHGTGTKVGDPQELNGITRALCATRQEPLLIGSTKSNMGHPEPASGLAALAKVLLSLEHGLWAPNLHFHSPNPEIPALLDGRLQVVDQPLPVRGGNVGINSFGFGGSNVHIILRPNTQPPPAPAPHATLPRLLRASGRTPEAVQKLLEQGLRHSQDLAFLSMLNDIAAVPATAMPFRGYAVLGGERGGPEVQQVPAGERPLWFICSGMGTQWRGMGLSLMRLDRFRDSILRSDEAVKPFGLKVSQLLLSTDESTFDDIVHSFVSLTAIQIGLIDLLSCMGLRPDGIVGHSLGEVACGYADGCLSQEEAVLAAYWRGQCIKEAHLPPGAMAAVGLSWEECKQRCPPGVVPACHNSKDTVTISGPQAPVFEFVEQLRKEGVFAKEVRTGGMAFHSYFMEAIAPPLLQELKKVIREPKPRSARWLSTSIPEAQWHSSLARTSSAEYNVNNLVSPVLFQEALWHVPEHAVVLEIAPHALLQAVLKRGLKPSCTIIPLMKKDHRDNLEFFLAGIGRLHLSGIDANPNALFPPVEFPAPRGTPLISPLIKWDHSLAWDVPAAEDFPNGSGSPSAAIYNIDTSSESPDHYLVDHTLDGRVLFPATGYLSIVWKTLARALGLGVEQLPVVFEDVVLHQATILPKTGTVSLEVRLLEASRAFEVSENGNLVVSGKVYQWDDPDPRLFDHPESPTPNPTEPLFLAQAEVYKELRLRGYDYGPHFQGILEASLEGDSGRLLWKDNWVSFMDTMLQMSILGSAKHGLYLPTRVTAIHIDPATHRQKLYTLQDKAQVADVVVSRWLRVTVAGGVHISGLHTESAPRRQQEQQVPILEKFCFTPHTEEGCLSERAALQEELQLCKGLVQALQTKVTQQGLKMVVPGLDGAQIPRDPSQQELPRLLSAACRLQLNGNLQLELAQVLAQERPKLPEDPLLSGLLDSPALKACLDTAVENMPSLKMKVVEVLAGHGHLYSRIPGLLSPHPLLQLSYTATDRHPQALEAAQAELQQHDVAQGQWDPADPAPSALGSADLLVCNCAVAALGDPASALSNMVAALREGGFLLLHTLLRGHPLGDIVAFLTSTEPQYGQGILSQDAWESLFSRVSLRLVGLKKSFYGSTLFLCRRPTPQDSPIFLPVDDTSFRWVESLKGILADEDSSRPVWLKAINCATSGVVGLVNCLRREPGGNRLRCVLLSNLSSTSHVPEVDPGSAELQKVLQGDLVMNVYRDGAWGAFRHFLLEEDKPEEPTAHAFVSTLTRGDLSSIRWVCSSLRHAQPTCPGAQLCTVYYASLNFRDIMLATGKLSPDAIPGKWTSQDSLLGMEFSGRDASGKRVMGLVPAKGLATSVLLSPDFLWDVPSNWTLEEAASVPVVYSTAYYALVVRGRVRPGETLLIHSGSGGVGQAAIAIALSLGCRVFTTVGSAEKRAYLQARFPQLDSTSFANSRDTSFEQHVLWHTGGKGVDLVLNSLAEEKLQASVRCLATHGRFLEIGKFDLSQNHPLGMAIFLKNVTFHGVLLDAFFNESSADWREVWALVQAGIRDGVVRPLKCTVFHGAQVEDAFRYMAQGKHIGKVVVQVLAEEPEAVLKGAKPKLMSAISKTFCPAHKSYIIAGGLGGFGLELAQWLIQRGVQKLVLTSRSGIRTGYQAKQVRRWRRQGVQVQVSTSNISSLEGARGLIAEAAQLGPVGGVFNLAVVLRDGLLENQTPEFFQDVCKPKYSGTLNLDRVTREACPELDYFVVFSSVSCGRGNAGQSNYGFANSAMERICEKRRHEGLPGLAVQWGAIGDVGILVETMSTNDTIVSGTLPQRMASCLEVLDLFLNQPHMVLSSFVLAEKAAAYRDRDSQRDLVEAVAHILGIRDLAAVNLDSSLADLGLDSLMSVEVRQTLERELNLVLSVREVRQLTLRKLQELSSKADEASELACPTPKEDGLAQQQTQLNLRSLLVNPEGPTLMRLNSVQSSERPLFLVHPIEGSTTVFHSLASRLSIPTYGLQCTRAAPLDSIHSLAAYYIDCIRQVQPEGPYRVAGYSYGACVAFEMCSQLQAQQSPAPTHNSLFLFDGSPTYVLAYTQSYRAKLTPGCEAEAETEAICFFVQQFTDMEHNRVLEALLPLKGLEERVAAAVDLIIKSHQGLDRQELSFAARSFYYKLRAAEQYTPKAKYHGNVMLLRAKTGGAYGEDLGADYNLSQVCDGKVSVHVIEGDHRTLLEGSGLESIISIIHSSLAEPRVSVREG
A number is an active result.

For O=C(Nc1ccc(Cn2cccn2)cc1)c1ccc(COc2ccccc2Br)cc1 the results were HGIII-sPLA2 inh inactive, ADAM10 inh inactive, ADAM17 inh inactive, GRIN3A LBD mod 30.4 and FAS TE block inactive.
For O=C(Nc1cc(S(=O)(=O)N2CCOCC2)ccc1N1CCCC1)c1cc2c(s1)CCCC2 the results were HGIII-sPLA2 inh inactive, ADAM10 inh inactive and ADAM17 inh inactive.
`Cc1ccc(NC(=O)CN2C(=O)CCSc3ccccc32)cc1C` gave HGIII-sPLA2 inh inactive, ADAM10 inh inactive and ADAM17 inh inactive.
`CCCOc1ccc(N2C(=O)CC(N(Cc3ccc(OC)cc3)C(=S)Nc3ccccc3)C2=O)cc1` (configuration not stated) gave HGIII-sPLA2 inh inactive, ADAM10 inh inactive, ADAM17 inh inactive, GRIN3A LBD mod 24.2 and FAS TE block inactive.
O=C(CSc1nc(NS(=O)(=O)c2ccccc2)cc(=O)[nH]1)Nc1ccc(Cl)cc1 was read as HGIII-sPLA2 inh inactive, ADAM10 inh inactive, ADAM17 inh inactive, GRIN3A LBD mod inactive and FAS TE block inactive.
`O=C(CCCSCCCC(=O)NN=Cc1ccccc1)NN=Cc1ccccc1` gave HGIII-sPLA2 inh inactive, ADAM10 inh inactive, ADAM17 inh inactive, GRIN3A LBD mod inactive and FAS TE block inactive.
CN(/N=C/c1cc(Cl)cc(Cl)c1O)C(=S)NC(C)(C)C was read as HGIII-sPLA2 inh inactive, ADAM10 inh inactive, ADAM17 inh inactive, GRIN3A LBD mod 31.4 and FAS TE block inactive.
For Cc1ccc(C(=O)Nc2ccnc(-c3cccnc3)n2)cc1 the results were HGIII-sPLA2 inh inactive, ADAM10 inh inactive, ADAM17 inh inactive, GRIN3A LBD mod inactive and FAS TE block inactive.
For O=C(Nc1cccc(O)c1)c1cccc(C(=O)Nc2cccc(O)c2)c1 the results were HGIII-sPLA2 inh inactive, ADAM10 inh inactive, ADAM17 inh inactive, GRIN3A LBD mod 34 and FAS TE block inactive.
`O=C(NCCc1ccccc1)OCc1cn(-c2cccc(C(F)(F)F)c2)nn1` gave HGIII-sPLA2 inh inactive, ADAM10 inh inactive and ADAM17 inh inactive.
`O=[N+]([O-])c1ccc2[nH]c(O)c(N=NC(=S)NCC3CCCO3)c2c1` (configuration not stated) gave HGIII-sPLA2 inh inactive, ADAM10 inh inactive, ADAM17 inh inactive, GRIN3A LBD mod 27 and FAS TE block inactive.
CNc1ccc(/C=C/C(=O)c2ccc(C)cc2)cc1[N+](=O)[O-] was read as HGIII-sPLA2 inh inactive, ADAM10 inh inactive, ADAM17 inh inactive, GRIN3A LBD mod 21 and FAS TE block inactive.
COC(=O)c1cc2c(c3c4cc(F)ccc4n(S(=O)(=O)c4ccc(C)cc4)c13)C(=O)N(C)C2 was read as HGIII-sPLA2 inh inactive, ADAM10 inh inactive and ADAM17 inh inactive.
CCOc1cccc2sc(Nc3nc4ccc(NC(C)=O)cc4s3)nc12 was read as HGIII-sPLA2 inh inactive, ADAM10 inh inactive, ADAM17 inh inactive, GRIN3A LBD mod 26 and FAS TE block inactive.
`Oc1cccc(C2c3[nH]c4ccccc4c3CCN2Cc2ccc3c(c2)CCO3)c1` (configuration not stated) gave HGIII-sPLA2 inh inactive, ADAM10 inh inactive, ADAM17 inh inactive, GRIN3A LBD mod 11 and FAS TE block inactive.
For C[C@@H]1CN([C@@H](C)CO)C(=O)CCCn2cc(nn2)CO[C@H]1CN(C)C(=O)C1CCCCC1 the results were HGIII-sPLA2 inh inactive, ADAM10 inh inactive and ADAM17 inh inactive.
For Cc1ccc2c(c1)C1CS(=O)(=O)N(CCc3ccccc3)CN1C2 (configuration not stated) the results were HGIII-sPLA2 inh inactive, ADAM10 inh inactive and ADAM17 inh inactive.
Screening CCCC(=O)NNC(=O)CCC(=O)NCc1ccccc1 returned HGIII-sPLA2 inh inactive, ADAM10 inh inactive, ADAM17 inh inactive, GRIN3A LBD mod inactive and FAS TE block inactive.
For COc1ccc(Cn2cnc3c4cc(F)ccc4n(C)c3c2=O)cc1 the results were HGIII-sPLA2 inh inactive, ADAM10 inh inactive, ADAM17 inh inactive, GRIN3A LBD mod 15 and FAS TE block inactive.
For COc1cccc(C2c3c(oc4ccc(Cl)cc4c3=O)C(=O)N2c2cc(C)on2)c1OC (configuration not stated) the results were HGIII-sPLA2 inh inactive, ADAM10 inh inactive, ADAM17 inh inactive, GRIN3A LBD mod 11 and FAS TE block inactive.
`CCN(CC)S(=O)(=O)c1ccc2c(c1)c(=O)c(C(=O)NCCCN(C)c1ccccc1)cn2C` gave HGIII-sPLA2 inh inactive, ADAM10 inh inactive, ADAM17 inh inactive, GRIN3A LBD mod inactive and FAS TE block inactive.
For CCOC(=O)[C@]12CCCC=C1N(Cc1ccc(OC)cc1)C(=O)[C@@H]2CC(=O)NCCCOC the results were HGIII-sPLA2 inh inactive, ADAM10 inh inactive and ADAM17 inh inactive.
